# Experimental data taken from article PMC7862700, “An all-to-all approach to the identification of sequence-specific readers for epigenetic DNA modifications on cytosine”.
# Assays:
# Assay in all cases: DAPPL (digital affinity profiling via proximity ligation, sequencing); 10 mM Tris-HCl pH 7.5, 50 mM NaCl, 1 mM DTT, 4% glycerol, room temperature, 30 min; GST-TFs on glutathione beads, 16-mer random dsDNA library, 0.1% formaldehyde crosslink after washing; high values mean tight binding
# FLI1 = biological target: T1, FLI1 (Homo sapiens, UniProt Q01543 1-452); settings: protein: recombinant; tags: N-terminal GST; dsDNA, one strand shown
# T1 sequence: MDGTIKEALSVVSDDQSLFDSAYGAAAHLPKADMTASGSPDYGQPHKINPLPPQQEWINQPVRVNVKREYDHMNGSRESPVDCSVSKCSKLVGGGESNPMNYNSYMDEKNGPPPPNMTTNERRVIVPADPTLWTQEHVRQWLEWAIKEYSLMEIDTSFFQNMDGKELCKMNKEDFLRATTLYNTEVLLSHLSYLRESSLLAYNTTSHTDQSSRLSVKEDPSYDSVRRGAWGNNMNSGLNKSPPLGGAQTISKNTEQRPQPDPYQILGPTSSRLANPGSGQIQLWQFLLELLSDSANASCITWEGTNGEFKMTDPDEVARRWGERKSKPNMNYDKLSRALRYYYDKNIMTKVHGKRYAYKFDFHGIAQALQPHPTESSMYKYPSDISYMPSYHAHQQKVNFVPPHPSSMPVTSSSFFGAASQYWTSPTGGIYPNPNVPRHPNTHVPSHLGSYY
# In short: (§1)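 Sequencing on an Illumina NextSeq500 followed washing, crosslinking with 0.1% formaldehyde, proximity ligation (BsaI/T4 ligase, 1 h, 37 °C) and PCR amplification of pools that had been incubated for 30 min at room temperature with 200 nmole of a random double-stranded 16-mer DNA library in Tris/NaCl/DTT/glycerol buffer. Each pool held DNA-barcoded human transcription factors, expressed in yeast as GST fusions and captured on glutathione beads, plus a tag-only sample. Binding signal is a hexamer's read frequency for a factor divided by its frequency in the tag-only sample.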
# ELK1 = biological target: T2, ELK1 (Homo sapiens, UniProt P19419 1-428); settings: protein: recombinant; tags: N-terminal GST; dsDNA, one strand shown
# T2 sequence: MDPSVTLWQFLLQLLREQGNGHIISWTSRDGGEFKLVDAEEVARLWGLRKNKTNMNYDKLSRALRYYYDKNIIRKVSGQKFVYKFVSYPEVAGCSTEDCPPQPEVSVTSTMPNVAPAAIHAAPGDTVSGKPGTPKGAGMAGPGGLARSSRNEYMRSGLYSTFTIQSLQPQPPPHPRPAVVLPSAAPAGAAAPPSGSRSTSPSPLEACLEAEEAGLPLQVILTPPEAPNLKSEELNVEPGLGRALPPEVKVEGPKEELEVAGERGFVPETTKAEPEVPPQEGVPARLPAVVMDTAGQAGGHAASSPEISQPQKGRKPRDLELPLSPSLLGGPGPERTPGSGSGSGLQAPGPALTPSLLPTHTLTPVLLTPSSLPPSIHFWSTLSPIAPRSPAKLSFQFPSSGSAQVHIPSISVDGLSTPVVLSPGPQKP
# In short: as §1
# GABPA = biological target: T3, GABPA (Homo sapiens, UniProt Q06546 1-454); settings: protein: recombinant; tags: N-terminal GST; dsDNA, one strand shown
# T3 sequence: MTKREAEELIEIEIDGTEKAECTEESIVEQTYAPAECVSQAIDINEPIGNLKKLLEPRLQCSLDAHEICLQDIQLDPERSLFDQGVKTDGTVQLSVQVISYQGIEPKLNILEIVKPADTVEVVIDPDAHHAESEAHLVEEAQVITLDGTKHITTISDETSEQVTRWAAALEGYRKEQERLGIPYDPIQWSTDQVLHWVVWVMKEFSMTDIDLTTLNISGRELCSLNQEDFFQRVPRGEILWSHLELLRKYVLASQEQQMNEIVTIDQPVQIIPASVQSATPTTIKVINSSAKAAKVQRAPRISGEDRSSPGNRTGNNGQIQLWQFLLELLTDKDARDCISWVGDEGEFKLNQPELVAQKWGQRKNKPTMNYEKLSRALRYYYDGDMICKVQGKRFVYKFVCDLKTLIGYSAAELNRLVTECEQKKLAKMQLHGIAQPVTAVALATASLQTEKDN
# In short: as §1
# ERG = biological target: T4, ERG (Homo sapiens, UniProt P11308 1-479); settings: protein: recombinant; tags: N-terminal GST; dsDNA, one strand shown
# T4 sequence: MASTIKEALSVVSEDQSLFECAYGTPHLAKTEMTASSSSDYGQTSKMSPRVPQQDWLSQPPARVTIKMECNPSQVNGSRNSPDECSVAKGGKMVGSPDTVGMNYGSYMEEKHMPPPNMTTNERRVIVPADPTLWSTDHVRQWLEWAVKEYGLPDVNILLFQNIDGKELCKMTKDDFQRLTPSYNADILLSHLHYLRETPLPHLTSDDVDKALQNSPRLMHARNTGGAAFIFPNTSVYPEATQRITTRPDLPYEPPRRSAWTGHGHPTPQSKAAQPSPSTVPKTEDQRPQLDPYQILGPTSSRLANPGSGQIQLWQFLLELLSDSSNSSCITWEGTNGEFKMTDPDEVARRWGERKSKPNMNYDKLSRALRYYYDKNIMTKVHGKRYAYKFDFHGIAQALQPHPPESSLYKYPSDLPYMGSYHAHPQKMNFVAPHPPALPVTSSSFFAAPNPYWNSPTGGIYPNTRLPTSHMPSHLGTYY
# In short: as §1
# ELF1 = ELF1 (Homo sapiens, UniProt P32519 1-619); settings: protein: recombinant; tags: N-terminal GST; dsDNA, one strand shown
# In short: as §1
# EHF = biological target: T5, EHF (Homo sapiens, UniProt Q9NZC4 1-300); settings: protein: recombinant; tags: N-terminal GST; dsDNA, one strand shown
# T5 sequence: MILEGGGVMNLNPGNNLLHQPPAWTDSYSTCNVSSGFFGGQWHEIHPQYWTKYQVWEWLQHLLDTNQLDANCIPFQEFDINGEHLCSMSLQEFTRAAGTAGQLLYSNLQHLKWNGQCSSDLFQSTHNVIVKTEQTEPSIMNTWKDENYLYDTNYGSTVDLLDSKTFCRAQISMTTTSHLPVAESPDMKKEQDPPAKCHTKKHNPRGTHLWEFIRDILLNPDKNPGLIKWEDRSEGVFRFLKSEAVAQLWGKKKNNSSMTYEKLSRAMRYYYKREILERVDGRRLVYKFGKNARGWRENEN
# In short: as §1
# SPI1 = SPI1 (Homo sapiens, UniProt P17947 1-270); settings: protein: recombinant; tags: N-terminal GST; dsDNA, one strand shown
# In short: as §1
# SPIB = SPIB (Homo sapiens, UniProt Q01892 1-262); settings: protein: recombinant; tags: N-terminal GST; dsDNA, one strand shown
# In short: as §1
# ELK3 = biological target: T6, ELK3 (Homo sapiens, UniProt P41970 1-407); settings: protein: recombinant; tags: N-terminal GST; dsDNA, one strand shown
# T6 sequence: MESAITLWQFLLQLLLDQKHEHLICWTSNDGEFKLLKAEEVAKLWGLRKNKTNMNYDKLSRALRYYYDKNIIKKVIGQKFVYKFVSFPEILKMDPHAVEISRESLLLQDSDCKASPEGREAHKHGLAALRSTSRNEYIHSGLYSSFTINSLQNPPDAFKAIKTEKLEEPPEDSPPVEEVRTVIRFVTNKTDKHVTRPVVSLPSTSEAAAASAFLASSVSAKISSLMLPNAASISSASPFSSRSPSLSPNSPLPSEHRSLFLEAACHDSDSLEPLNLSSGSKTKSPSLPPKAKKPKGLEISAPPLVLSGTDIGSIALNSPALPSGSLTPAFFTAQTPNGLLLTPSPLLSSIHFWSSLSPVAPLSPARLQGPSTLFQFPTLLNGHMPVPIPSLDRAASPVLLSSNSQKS
# In short: as §1
# FEV = biological target: T7, FEV (Homo sapiens, UniProt Q99581 1-238); settings: protein: recombinant; tags: N-terminal GST; dsDNA, one strand shown
# T7 sequence: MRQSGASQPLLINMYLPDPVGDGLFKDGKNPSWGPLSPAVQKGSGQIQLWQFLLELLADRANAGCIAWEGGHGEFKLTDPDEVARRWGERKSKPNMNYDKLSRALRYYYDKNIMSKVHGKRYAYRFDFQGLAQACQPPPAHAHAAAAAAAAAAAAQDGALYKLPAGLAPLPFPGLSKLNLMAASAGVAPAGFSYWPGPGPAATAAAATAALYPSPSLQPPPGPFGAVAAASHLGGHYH
# In short: as §1
# ETV5 = ETV5 (Homo sapiens, UniProt P41161 1-510); settings: protein: recombinant; tags: N-terminal GST; dsDNA, one strand shown
# In short: as §1
# HSF1 = HSF1 (Homo sapiens, UniProt Q00613 1-529); settings: protein: recombinant; tags: N-terminal GST; chain copies: 3; dsDNA, one strand shown
# In short: as §1
# SPIC = biological target: T8, SPIC (Homo sapiens, UniProt Q8N5J4 1-248); settings: protein: recombinant; tags: N-terminal GST; dsDNA, one strand shown
# T8 sequence: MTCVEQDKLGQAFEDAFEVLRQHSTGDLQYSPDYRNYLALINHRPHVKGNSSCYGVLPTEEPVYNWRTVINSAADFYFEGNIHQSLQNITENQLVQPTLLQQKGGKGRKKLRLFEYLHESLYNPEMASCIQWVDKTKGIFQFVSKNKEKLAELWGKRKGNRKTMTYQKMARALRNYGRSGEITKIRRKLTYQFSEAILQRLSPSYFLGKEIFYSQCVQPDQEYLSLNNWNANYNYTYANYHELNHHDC
# In short: as §1
# ELF4 = ELF4 (Homo sapiens, UniProt Q99607 1-663); settings: protein: recombinant; tags: N-terminal GST; dsDNA, one strand shown
# In short: as §1
# ELK4 = biological target: T9, ELK4 (Homo sapiens, UniProt P28324-2 1-405); settings: protein: recombinant; tags: N-terminal GST; dsDNA, one strand shown
# T9 sequence: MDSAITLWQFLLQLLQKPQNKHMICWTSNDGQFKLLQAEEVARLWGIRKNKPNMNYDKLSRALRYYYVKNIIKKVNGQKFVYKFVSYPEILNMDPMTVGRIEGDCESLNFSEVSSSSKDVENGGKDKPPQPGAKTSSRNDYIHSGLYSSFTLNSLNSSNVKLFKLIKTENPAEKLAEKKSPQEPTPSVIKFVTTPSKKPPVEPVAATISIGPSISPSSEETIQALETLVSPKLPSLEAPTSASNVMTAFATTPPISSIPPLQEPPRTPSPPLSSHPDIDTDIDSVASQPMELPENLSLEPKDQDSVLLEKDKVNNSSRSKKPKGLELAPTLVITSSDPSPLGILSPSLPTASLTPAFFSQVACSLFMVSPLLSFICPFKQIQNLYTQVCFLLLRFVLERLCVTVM
# In short: as §1
# ETV2 = biological target: T10, ETV2 (Homo sapiens, UniProt O00321 1-342); settings: protein: recombinant; tags: N-terminal GST; dsDNA, one strand shown
# T10 sequence: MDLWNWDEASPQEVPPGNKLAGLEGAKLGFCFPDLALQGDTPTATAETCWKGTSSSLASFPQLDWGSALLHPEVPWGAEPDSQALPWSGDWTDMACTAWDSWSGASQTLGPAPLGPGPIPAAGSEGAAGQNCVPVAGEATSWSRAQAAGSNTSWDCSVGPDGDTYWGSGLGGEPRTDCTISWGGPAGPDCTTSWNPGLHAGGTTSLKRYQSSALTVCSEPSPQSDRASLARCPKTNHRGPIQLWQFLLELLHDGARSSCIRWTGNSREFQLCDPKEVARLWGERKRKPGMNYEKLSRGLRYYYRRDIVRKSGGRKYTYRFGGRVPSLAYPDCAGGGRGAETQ
# In short: as §1
# ELF3 = biological target: T11, ELF3 (Homo sapiens, UniProt P78545 1-371); settings: protein: recombinant; tags: N-terminal GST; dsDNA, one strand shown
# T11 sequence: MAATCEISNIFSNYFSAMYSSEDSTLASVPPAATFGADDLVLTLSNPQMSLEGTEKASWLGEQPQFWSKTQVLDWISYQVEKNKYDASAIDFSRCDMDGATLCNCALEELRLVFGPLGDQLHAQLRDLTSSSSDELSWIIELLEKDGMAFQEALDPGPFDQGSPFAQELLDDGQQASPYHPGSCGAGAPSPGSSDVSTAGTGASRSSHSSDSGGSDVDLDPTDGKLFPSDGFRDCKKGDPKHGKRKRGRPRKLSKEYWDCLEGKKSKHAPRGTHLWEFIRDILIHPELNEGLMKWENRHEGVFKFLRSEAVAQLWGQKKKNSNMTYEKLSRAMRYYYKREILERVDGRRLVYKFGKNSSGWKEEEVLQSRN
# In short: as §1
# CRX = CRX (Homo sapiens, UniProt O43186 1-299); settings: protein: recombinant; tags: N-terminal GST; dsDNA, one strand shown
# In short: as §1
# ETV1 = ETV1 (Homo sapiens, UniProt P50549 1-477); settings: protein: recombinant; tags: N-terminal GST; dsDNA, one strand shown
# In short: as §1
# Chain of ETV1 (P50549 whole entry): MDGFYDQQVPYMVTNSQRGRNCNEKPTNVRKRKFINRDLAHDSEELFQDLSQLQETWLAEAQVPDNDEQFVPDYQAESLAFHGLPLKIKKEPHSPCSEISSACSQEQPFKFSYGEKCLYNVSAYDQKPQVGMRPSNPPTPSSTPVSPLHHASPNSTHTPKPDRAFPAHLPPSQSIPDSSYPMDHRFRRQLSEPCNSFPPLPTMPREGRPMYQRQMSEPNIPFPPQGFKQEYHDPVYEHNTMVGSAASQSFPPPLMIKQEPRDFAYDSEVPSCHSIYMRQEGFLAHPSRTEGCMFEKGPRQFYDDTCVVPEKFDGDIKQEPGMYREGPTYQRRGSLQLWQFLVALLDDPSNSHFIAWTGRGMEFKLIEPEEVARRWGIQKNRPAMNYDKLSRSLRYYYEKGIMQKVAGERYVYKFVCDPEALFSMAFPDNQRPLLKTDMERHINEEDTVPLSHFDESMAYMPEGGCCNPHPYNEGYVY
# Chain of ETV5 (P41161 whole entry): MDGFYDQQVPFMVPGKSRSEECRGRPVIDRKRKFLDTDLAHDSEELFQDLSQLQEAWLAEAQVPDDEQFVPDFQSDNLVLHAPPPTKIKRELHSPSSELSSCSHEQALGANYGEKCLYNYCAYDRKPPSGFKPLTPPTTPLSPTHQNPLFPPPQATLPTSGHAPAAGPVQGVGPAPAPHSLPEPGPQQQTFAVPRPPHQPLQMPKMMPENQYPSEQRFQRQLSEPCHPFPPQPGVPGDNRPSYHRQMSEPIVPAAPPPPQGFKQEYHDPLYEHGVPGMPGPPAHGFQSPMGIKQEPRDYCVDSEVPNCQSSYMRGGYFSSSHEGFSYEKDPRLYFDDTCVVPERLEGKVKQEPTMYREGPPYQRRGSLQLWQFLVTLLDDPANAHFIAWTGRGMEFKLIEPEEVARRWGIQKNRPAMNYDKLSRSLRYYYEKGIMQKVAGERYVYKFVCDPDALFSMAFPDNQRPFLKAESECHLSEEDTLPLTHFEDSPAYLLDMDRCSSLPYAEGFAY
# Chain of SPIB (Q01892 whole entry): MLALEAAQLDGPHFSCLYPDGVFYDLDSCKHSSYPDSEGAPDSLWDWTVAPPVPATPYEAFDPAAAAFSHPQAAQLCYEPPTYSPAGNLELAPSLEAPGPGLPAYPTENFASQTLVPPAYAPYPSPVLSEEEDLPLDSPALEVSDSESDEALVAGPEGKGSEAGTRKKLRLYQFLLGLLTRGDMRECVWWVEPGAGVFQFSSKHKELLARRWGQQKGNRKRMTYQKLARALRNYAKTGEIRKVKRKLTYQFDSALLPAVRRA
# Chain of ELF4 (Q99607 whole entry): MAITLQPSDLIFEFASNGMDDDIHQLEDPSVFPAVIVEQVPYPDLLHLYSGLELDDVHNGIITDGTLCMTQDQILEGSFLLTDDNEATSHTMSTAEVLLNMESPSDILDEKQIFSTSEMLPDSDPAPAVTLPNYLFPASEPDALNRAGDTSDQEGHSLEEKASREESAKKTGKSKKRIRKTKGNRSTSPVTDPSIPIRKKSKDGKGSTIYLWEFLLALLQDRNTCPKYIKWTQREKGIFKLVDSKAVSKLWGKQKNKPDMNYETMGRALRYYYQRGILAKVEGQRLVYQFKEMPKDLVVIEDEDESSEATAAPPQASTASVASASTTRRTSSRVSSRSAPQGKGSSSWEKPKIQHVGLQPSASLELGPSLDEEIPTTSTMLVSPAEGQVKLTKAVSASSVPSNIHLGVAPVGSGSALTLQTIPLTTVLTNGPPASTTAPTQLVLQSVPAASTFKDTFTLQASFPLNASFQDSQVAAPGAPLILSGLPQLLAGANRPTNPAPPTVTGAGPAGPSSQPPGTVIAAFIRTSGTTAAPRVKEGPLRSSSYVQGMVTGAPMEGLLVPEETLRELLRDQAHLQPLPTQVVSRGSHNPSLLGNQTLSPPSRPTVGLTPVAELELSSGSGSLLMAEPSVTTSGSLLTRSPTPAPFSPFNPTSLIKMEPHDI
# Chain of ELF1 (P32519 whole entry): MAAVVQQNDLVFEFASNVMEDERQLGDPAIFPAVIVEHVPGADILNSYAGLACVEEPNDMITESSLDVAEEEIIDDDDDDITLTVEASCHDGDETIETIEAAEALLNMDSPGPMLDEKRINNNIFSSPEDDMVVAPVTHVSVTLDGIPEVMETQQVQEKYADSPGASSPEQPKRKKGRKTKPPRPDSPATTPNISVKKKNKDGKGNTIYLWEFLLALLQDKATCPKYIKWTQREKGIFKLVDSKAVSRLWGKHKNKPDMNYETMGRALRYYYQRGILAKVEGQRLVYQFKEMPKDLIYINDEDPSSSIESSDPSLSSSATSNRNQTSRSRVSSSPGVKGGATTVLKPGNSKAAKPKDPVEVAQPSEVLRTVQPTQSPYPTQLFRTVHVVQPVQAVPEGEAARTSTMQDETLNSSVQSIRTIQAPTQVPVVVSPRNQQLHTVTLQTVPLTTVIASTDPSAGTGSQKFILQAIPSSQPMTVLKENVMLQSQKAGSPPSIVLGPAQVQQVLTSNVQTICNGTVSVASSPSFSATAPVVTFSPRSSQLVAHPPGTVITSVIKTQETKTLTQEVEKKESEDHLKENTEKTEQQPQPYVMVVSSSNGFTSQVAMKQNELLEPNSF
# Chain of HSF1 (Q00613 whole entry): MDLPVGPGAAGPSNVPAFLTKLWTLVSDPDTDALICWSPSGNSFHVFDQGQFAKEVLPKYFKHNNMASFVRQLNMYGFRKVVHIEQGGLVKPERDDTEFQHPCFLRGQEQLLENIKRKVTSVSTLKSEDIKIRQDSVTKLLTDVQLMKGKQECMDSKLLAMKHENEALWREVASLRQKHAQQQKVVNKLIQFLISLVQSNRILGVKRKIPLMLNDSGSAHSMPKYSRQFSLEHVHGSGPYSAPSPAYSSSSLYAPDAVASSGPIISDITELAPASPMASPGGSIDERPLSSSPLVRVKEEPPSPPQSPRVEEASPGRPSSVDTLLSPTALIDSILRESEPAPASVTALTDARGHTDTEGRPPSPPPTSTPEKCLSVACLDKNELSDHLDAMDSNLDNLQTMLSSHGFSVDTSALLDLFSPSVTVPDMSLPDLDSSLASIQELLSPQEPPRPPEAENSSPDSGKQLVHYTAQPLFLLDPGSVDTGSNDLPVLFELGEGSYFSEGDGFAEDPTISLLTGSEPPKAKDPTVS
# Chain of CRX (O43186 whole entry): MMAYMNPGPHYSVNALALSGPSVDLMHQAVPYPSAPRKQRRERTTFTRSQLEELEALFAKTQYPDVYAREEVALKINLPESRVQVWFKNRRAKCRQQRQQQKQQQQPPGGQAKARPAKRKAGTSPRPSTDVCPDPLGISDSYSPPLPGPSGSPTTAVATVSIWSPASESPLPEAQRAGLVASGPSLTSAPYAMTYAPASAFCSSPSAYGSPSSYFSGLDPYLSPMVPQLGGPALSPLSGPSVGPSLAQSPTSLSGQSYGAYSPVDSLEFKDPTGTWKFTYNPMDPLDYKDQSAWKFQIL
sequence,measurement,setting,value
CCTCGA,binding signal,FLI1,"1.33 fold enrichment (6-mer frequency, TF over GST control)"
same,binding signal,ELK1,"1.26 fold enrichment (6-mer frequency, TF over GST control)"
same,binding signal,GABPA,"1.31 fold enrichment (6-mer frequency, TF over GST control)"
same,binding signal,ERG,"1.3 fold enrichment (6-mer frequency, TF over GST control)"
same,binding signal,ELF1,"1.27 fold enrichment (6-mer frequency, TF over GST control)"
same,binding signal,EHF,"1.37 fold enrichment (6-mer frequency, TF over GST control)"
same,binding signal,SPI1,"1.26 fold enrichment (6-mer frequency, TF over GST control)"
same,binding signal,SPIB,"1.25 fold enrichment (6-mer frequency, TF over GST control)"
same,binding signal,ELK3,"1.18 fold enrichment (6-mer frequency, TF over GST control)"
same,binding signal,FEV,"1.21 fold enrichment (6-mer frequency, TF over GST control)"
same,binding signal,ETV5,"1.27 fold enrichment (6-mer frequency, TF over GST control)"
same,binding signal,HSF1,"1.75 fold enrichment (6-mer frequency, TF over GST control)"
same,binding signal,SPIC,"1.29 fold enrichment (6-mer frequency, TF over GST control)"
same,binding signal,ELF4,"1.35 fold enrichment (6-mer frequency, TF over GST control)"
same,binding signal,ELK4,"1.38 fold enrichment (6-mer frequency, TF over GST control)"
same,binding signal,ETV2,"1.55 fold enrichment (6-mer frequency, TF over GST control)"
same,binding signal,ELF3,"1.25 fold enrichment (6-mer frequency, TF over GST control)"
same,binding signal,CRX,"1.26 fold enrichment (6-mer frequency, TF over GST control)"
same,binding signal,ETV1,"1.15 fold enrichment (6-mer frequency, TF over GST control)"
